Key:
Assay in all cases: DAPPL (digital affinity profiling via proximity ligation, sequencing); 10 mM Tris-HCl pH 7.5, 50 mM NaCl, 1 mM DTT, 4% glycerol, room temperature, 30 min; GST-TFs on glutathione beads, 16-mer random dsDNA library, 0.1% formaldehyde crosslink after washing; high values mean tight binding
[1] = molecular target: T1, FLI1 (Homo sapiens, UniProt Q01543 1-452); details: protein: recombinant; tags: N-terminal GST; dsDNA, one strand shown
T1 sequence: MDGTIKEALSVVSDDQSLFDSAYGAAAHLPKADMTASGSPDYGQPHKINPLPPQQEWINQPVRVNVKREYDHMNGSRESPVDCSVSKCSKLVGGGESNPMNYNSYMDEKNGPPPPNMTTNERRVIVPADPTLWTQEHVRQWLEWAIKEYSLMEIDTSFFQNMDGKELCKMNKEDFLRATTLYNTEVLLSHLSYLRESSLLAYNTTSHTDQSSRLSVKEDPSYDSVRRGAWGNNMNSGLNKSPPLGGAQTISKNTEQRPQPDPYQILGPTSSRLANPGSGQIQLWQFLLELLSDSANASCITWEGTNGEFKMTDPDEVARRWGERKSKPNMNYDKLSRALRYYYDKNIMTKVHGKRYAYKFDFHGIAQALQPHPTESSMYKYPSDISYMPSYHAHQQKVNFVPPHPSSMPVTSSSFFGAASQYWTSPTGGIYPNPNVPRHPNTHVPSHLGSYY
Method in brief: (§1)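 The binding signal reported is, for every hexamer, its read frequency for a factor over its read frequency for the tag-only sample. Reads came from pools of yeast-expressed, GST-fused human transcription factors on glutathione beads, barcoded with DNA and mixed with that sample, which were incubated with 200 nmole of a random double-stranded 16-mer DNA library in Tris/NaCl/DTT/glycerol buffer at room temperature for 30 min. After washing, the pools were crosslinked with 0.1% formaldehyde, proximity-ligated with BsaI/T4 ligase for 1 h at 37 °C, PCR-amplified and sequenced on an Illumina NextSeq500.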

[2] = molecular target: T2, ELK1 (Homo sapiens, UniProt P19419 1-428); details: protein: recombinant; tags: N-terminal GST; dsDNA, one strand shown
T2 sequence: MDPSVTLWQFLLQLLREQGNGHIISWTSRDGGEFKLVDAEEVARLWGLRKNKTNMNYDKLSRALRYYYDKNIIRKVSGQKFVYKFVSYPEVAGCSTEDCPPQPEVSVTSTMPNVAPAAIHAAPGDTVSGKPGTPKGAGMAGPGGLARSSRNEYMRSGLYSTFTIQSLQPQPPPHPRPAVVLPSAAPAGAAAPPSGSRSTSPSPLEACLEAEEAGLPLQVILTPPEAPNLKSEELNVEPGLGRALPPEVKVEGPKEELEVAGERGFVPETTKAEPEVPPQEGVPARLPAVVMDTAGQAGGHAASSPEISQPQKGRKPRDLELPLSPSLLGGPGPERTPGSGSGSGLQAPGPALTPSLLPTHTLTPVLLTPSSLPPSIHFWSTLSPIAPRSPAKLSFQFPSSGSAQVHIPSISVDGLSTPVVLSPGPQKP
Method in brief: as §1

[3] = molecular target: T3, GABPA (Homo sapiens, UniProt Q06546 1-454); details: protein: recombinant; tags: N-terminal GST; dsDNA, one strand shown
T3 sequence: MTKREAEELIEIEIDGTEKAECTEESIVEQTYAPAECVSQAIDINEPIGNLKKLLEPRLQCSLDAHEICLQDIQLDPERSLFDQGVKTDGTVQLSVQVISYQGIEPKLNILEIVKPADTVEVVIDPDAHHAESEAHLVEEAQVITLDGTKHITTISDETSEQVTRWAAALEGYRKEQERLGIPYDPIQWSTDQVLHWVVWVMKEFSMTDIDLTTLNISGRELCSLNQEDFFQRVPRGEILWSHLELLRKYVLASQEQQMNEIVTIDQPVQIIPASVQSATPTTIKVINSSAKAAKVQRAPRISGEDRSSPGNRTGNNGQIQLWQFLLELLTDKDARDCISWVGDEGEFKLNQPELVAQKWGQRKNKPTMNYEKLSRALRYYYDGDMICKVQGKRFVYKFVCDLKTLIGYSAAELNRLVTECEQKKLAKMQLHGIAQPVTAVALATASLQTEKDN
Method in brief: as §1

[4] = molecular target: T4, ERG (Homo sapiens, UniProt P11308 1-479); details: protein: recombinant; tags: N-terminal GST; dsDNA, one strand shown
T4 sequence: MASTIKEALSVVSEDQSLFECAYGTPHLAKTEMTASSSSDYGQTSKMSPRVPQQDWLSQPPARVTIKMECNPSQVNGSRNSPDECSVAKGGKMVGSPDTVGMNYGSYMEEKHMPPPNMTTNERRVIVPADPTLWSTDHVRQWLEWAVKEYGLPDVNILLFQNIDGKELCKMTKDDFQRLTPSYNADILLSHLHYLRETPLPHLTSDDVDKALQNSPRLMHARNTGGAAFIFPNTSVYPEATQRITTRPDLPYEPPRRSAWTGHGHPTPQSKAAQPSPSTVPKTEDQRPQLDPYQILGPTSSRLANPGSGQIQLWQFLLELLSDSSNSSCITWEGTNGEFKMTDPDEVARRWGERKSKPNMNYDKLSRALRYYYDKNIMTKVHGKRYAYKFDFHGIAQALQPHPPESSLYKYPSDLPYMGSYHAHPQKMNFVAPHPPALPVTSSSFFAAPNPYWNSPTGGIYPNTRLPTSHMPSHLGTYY
Method in brief: as §1

[5] = molecular target: ELF1 (Homo sapiens, UniProt P32519 1-619); details: protein: recombinant; tags: N-terminal GST; dsDNA, one strand shown
Method in brief: as §1

[6] = molecular target: T5, EHF (Homo sapiens, UniProt Q9NZC4 1-300); details: protein: recombinant; tags: N-terminal GST; dsDNA, one strand shown
T5 sequence: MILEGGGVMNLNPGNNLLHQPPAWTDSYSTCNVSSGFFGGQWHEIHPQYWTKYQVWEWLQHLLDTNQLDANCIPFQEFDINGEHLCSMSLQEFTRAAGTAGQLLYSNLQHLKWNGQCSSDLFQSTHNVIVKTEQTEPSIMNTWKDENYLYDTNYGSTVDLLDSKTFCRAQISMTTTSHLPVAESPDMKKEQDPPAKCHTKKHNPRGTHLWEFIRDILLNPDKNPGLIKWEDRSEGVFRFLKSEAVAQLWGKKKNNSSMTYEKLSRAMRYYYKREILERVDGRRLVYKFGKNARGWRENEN
Method in brief: as §1

[7] = molecular target: SPI1 (Homo sapiens, UniProt P17947 1-270); details: protein: recombinant; tags: N-terminal GST; dsDNA, one strand shown
Method in brief: as §1

[8] = molecular target: SPIB (Homo sapiens, UniProt Q01892 1-262); details: protein: recombinant; tags: N-terminal GST; dsDNA, one strand shown
Method in brief: as §1

[9] = molecular target: T6, ELK3 (Homo sapiens, UniProt P41970 1-407); details: protein: recombinant; tags: N-terminal GST; dsDNA, one strand shown
T6 sequence: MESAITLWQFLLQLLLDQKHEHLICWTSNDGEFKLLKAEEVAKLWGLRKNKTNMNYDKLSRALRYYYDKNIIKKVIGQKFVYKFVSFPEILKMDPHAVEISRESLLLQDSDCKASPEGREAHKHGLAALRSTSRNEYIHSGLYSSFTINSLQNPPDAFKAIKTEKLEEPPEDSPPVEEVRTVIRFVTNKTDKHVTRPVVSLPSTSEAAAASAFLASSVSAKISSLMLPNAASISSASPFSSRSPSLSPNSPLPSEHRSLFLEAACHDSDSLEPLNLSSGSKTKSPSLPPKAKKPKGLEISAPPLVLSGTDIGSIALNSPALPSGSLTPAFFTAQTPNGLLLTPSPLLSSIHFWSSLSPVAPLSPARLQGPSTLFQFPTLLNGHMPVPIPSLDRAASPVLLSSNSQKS
Method in brief: as §1

[10] = molecular target: T7, FEV (Homo sapiens, UniProt Q99581 1-238); details: protein: recombinant; tags: N-terminal GST; dsDNA, one strand shown
T7 sequence: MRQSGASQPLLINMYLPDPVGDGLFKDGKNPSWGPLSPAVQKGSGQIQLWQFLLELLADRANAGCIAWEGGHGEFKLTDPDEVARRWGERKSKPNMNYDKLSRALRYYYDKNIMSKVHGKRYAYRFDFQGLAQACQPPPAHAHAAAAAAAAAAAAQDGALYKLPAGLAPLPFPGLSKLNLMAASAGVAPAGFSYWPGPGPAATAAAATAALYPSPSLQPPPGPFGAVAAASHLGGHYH
Method in brief: as §1

[11] = molecular target: ETV5 (Homo sapiens, UniProt P41161 1-510); details: protein: recombinant; tags: N-terminal GST; dsDNA, one strand shown
Method in brief: as §1

[12] = molecular target: HSF1 (Homo sapiens, UniProt Q00613 1-529); details: protein: recombinant; tags: N-terminal GST; chain copies: 3; dsDNA, one strand shown
Method in brief: as §1

[13] = molecular target: T8, SPIC (Homo sapiens, UniProt Q8N5J4 1-248); details: protein: recombinant; tags: N-terminal GST; dsDNA, one strand shown
T8 sequence: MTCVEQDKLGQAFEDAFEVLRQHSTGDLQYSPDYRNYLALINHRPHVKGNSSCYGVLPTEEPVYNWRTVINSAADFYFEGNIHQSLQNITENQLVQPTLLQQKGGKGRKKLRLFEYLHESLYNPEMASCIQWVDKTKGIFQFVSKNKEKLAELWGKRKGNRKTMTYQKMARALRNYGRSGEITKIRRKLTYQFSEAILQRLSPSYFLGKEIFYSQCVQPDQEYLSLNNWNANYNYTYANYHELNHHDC
Method in brief: as §1

[14] = molecular target: ELF4 (Homo sapiens, UniProt Q99607 1-663); details: protein: recombinant; tags: N-terminal GST; dsDNA, one strand shown
Method in brief: as §1

[15] = molecular target: T9, ELK4 (Homo sapiens, UniProt P28324-2 1-405); details: protein: recombinant; tags: N-terminal GST; dsDNA, one strand shown
T9 sequence: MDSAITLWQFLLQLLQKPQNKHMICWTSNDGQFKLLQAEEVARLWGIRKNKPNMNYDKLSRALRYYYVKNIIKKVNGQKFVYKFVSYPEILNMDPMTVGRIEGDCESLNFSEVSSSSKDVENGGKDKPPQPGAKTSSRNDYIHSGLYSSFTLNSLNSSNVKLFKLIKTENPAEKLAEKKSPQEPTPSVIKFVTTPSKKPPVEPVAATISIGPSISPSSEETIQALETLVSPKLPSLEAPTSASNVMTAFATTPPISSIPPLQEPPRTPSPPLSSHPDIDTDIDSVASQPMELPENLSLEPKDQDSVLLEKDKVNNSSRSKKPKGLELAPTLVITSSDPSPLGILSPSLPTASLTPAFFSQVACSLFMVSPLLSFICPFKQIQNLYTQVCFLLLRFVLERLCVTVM
Method in brief: as §1

[16] = molecular target: T10, ETV2 (Homo sapiens, UniProt O00321 1-342); details: protein: recombinant; tags: N-terminal GST; dsDNA, one strand shown
T10 sequence: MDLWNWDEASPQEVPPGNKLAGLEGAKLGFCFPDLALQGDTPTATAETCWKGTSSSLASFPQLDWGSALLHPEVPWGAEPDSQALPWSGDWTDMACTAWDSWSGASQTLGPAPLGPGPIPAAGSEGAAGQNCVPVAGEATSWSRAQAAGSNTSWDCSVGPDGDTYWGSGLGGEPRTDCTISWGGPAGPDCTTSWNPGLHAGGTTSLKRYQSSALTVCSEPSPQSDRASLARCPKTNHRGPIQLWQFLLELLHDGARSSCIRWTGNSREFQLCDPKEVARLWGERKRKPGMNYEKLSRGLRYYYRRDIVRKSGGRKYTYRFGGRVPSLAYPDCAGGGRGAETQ
Method in brief: as §1

[17] = molecular target: T11, ELF3 (Homo sapiens, UniProt P78545 1-371); details: protein: recombinant; tags: N-terminal GST; dsDNA, one strand shown
T11 sequence: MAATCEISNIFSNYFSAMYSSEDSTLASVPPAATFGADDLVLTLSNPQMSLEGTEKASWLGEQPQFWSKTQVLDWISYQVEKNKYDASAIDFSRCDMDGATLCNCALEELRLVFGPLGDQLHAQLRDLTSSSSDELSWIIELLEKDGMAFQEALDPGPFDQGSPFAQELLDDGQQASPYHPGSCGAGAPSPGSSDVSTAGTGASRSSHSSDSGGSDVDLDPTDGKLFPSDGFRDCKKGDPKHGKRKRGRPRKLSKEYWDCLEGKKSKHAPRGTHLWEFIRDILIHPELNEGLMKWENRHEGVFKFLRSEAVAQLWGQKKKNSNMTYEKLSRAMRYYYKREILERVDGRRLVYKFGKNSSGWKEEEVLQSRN
Method in brief: as §1

[18] = molecular target: CRX (Homo sapiens, UniProt O43186 1-299); details: protein: recombinant; tags: N-terminal GST; dsDNA, one strand shown
Method in brief: as §1

[19] = molecular target: ETV1 (Homo sapiens, UniProt P50549 1-477); details: protein: recombinant; tags: N-terminal GST; dsDNA, one strand shown
Method in brief: as §1

Sequence of ETV1 (P50549 whole entry): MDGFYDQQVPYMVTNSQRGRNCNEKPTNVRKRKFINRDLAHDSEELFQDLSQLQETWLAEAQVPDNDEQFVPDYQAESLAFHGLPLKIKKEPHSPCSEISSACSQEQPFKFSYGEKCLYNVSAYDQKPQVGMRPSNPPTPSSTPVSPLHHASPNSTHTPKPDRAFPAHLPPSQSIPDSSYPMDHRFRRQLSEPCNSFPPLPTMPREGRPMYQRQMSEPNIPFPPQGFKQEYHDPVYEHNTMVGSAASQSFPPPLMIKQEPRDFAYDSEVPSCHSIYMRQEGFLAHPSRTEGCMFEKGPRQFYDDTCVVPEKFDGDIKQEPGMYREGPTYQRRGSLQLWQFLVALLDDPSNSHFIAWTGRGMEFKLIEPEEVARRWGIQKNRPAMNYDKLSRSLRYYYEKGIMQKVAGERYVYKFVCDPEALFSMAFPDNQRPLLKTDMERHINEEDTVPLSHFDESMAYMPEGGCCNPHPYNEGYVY
Sequence of CRX (O43186 whole entry): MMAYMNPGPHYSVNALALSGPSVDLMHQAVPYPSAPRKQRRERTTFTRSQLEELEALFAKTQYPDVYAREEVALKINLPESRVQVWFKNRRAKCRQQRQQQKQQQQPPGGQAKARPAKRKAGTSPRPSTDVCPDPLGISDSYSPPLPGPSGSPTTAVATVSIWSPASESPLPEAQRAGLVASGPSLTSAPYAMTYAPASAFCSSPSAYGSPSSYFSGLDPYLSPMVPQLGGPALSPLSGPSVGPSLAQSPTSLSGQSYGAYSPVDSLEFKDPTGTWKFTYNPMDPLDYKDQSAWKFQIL
Sequence of SPIB (Q01892 whole entry): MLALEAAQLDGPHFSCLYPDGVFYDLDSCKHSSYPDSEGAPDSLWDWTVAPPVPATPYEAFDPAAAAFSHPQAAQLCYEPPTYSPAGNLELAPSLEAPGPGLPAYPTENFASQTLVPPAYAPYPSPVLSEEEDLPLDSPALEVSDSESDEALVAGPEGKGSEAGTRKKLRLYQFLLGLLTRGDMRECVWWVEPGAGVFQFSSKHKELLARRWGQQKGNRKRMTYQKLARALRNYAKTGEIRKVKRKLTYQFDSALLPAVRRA
Sequence of HSF1 (Q00613 whole entry): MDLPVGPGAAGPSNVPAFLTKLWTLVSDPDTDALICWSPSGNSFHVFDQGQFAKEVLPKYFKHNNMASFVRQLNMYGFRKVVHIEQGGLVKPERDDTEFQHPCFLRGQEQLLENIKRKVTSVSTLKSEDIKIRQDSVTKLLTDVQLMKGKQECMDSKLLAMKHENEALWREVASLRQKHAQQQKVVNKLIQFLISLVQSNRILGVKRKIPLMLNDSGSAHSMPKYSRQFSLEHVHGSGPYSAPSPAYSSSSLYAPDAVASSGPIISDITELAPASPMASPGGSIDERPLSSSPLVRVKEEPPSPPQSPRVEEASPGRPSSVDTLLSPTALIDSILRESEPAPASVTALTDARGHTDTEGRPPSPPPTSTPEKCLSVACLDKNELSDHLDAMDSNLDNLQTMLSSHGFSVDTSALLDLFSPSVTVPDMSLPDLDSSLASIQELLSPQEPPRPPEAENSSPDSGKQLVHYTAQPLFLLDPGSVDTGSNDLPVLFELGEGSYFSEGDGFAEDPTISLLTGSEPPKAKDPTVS
Sequence of ETV5 (P41161 whole entry): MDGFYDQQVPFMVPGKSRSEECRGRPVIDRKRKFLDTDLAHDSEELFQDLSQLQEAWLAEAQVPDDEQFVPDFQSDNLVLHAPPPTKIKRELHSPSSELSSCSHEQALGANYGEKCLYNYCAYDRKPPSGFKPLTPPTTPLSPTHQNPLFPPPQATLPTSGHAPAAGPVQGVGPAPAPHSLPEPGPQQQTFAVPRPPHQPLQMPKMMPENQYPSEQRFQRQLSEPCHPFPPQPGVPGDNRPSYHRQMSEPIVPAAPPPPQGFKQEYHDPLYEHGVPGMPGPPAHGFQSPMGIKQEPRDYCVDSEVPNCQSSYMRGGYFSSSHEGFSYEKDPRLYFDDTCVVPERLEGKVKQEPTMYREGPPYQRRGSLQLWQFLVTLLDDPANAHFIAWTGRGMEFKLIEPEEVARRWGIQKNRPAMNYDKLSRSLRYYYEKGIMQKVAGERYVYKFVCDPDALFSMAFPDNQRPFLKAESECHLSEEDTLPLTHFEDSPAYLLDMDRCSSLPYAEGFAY
Sequence of ELF1 (P32519 whole entry): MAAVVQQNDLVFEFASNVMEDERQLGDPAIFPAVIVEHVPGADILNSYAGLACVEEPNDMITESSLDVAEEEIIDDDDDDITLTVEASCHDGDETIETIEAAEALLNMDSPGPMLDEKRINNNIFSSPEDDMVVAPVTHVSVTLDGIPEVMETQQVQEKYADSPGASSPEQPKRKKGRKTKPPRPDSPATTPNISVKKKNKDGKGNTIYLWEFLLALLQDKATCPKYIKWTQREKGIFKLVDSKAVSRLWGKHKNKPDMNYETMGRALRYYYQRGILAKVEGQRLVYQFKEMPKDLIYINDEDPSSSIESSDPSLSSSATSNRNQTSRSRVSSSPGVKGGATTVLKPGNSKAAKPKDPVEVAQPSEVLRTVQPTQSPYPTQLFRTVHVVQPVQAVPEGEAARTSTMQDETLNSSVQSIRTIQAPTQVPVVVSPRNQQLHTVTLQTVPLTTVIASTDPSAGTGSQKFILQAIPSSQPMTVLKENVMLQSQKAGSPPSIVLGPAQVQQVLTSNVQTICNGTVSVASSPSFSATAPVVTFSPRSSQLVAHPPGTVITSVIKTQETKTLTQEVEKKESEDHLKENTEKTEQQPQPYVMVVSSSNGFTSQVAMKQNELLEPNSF
Sequence of ELF4 (Q99607 whole entry): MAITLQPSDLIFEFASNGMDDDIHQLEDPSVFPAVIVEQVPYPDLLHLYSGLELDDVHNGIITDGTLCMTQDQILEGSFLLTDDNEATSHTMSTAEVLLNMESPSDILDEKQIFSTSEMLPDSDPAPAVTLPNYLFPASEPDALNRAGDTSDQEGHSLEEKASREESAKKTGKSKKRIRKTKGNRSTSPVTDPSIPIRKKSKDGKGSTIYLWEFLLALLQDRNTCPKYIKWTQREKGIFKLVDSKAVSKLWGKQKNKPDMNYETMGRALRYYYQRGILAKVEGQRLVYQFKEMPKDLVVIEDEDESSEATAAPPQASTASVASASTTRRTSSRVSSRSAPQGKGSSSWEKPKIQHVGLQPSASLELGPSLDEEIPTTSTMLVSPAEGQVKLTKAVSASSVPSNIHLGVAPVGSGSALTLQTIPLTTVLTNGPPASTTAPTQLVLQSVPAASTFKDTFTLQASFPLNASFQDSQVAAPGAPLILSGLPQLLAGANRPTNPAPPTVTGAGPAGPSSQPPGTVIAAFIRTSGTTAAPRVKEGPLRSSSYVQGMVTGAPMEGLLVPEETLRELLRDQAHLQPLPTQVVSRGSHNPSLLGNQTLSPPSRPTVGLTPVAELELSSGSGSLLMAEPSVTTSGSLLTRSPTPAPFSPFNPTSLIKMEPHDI

## AACAAT
[1]
  binding signal: 1.31 fold enrichment (6-mer frequency, TF over GST control)
[2]
  binding signal: 1.29 fold enrichment (6-mer frequency, TF over GST control)
[3]
  binding signal: 1.32 fold enrichment (6-mer frequency, TF over GST control)
[4]
  binding signal: 1.28 fold enrichment (6-mer frequency, TF over GST control)
[5]
  binding signal: 1.29 fold enrichment (6-mer frequency, TF over GST control)
[6]
  binding signal: 1.26 fold enrichment (6-mer frequency, TF over GST control)
[7]
  binding signal: 1.32 fold enrichment (6-mer frequency, TF over GST control)
[8]
  binding signal: 1.29 fold enrichment (6-mer frequency, TF over GST control)
[9]
  binding signal: 1.32 fold enrichment (6-mer frequency, TF over GST control)
[10]
  binding signal: 1.29 fold enrichment (6-mer frequency, TF over GST control)
[11]
  binding signal: 1.29 fold enrichment (6-mer frequency, TF over GST control)
[12]
  binding signal: 1.48 fold enrichment (6-mer frequency, TF over GST control)
[13]
  binding signal: 1.26 fold enrichment (6-mer frequency, TF over GST control)
[14]
  binding signal: 1.32 fold enrichment (6-mer frequency, TF over GST control)
[15]
  binding signal: 1.27 fold enrichment (6-mer frequency, TF over GST control)
[16]
  binding signal: 1.31 fold enrichment (6-mer frequency, TF over GST control)
[17]
  binding signal: 1.56 fold enrichment (6-mer frequency, TF over GST control)
[18]
  binding signal: 1.24 fold enrichment (6-mer frequency, TF over GST control)
[19]
  binding signal: 1.36 fold enrichment (6-mer frequency, TF over GST control)

Source: publication PMC7862700, “An all-to-all approach to the identification of sequence-specific readers for epigenetic DNA modifications on cytosine”
